Compound activity: PubChem BioAssay, National Center for Advancing Translational Sciences (NCATS)
Only some compounds are listed: those with a hit (about 3.7% of all), similar ones and a draw of the others.
ATXN2 expr inh – Primary qHTS for Inhibitors of ATXN expression; HEK-293 ATXN2-luciferase reporter, luminescence, 24 h; Potency, µM (series often up to 57 µM), for inactives: at the top dose activity change, negative = inhibition, most hits filed as inhibitors; actives 0.72% (n = 360,000); note: % is set by controls: 0 for no effect and ±100 for the full control effect; nearly all actives have a fitted effect of over 55% in size
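qHTS (up to 57 uM final) was run with 24 h compound exposure of reporter cells at 37 °C. Each well was multiplexed: SteadyGlo luminescence measured ATXN2-luciferase expression after a fluorogenic Gly-Phe-AFC viability readout (25 uM final).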
S2 tox – Viability Counterscreen for Primary qHTS for Inhibitors of ATXN expression | S2 cells (HEK-293 line with an ATXN2-luciferase reporter) viability, CellTiter-Fluor protease fluorescence, 24 h | Potency, µM (series often up to 56.7 µM), most hits filed as cytotoxic | actives 0.49% (n = 400,000) | AID 651635, 2014; note: nearly all actives have a fitted effect of over 40% in size
GLP-1R agonist – qHTS of GLP-1 Receptor Agonists. Glucagon-like peptide 1 receptor (Homo sapiens), P43220. HEK293 GLP-1R CRE-luciferase, luminescence, 4-6 h; cells express a hypersensitive GLP-1R form. Potency, µM (titrated, usually from 45.6 µM), for the others: at the highest dose activation, actives largely listed as activators. actives 0.007% (n = 380,000). AID 624172, 2012; note: % of control where 0% means no effect
Target sequence (P43220 whole entry, looked up): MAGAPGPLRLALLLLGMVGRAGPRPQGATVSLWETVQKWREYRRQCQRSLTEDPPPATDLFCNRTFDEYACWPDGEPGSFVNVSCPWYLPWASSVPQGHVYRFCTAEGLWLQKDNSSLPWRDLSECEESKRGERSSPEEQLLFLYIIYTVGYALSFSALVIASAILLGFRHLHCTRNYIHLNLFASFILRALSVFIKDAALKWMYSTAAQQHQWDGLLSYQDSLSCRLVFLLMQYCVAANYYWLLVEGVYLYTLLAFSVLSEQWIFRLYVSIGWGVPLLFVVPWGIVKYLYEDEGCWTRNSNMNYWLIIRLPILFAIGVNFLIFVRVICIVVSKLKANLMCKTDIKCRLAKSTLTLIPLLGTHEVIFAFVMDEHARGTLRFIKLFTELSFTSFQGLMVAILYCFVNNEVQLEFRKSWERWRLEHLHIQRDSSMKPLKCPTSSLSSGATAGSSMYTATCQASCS
TGFb SMAD3 inh – qHTS for Inhibitors of TGF-b; actives 1.2% (n = 410,000); HepG2 CAGA-GFP TGF-b/SMAD3 reporter, GFP fluorescence, 18 h; TGF-beta stimulated, 500 pg/mL final; Potency, µM (highest dose often 46.1 µM), for the others: at the highest dose activity, negative = inhibition, hits mostly inhibitors; note: % is set by controls: 0 for no effect and ±100 for the full control effect; nearly all actives have a fitted effect of over 65% in size
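HEPG2 CAGA-GFP reporter cells (1000/well, DMEM with 1% FBS) received compounds, then recombinant TGF-beta at 500 pg/mL final for 18 hours at 37 degrees C. Per-cell GFP summed per well was normalised to unstimulated and stimulated DMSO controls before curve fitting.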
HepG2 viability – qHTS for Inhibitors of TGF-b: Cytotox Counterscreen; HepG2 CAGA-GFP viability, ATP luminescence, 18 h; Potency, µM (titrated, usually from 46.1 µM), for the others: at the highest dose activity change, negative = cytotoxicity, usual class: cytotoxic; actives 0.76% (n = 410,000)
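HepG2 CAGA-GFP cells (1000/well, DMEM with 1% FBS) received compound, then TGF-beta at 500 pg/mL final, and were incubated 18 hours at 37 degrees C. Viability was read by CellTiter-Glo luminescence. Media-only wells were set as complete cell-killing and DMSO as no toxicity.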
GLP-1R inv ag – qHTS of GLP-1 Receptor Inverse Agonists (Inhibition Mode); Glucagon-like peptide 1 receptor (Homo sapiens), P43220; HEK293 GLP-1R CRE-luciferase, luminescence, 24 h; GLP-1R form is constitutively active; Potency, µM (top dose mostly 38.3 µM), for inactives: at the top dose activity change, negative = inhibition, usual class: inhibitors; actives 1.6% (n = 410,000); AID 624417, 2012; note: % is set by controls: 0 for no effect and ±100 for the full control effect; nearly all actives have a fitted effect of over 55% in size
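Seeding at 200 cells/uL, 12 h culture, 24 hr compound treatment, then luciferase reagent and a luminescence read; cells are HEK293 stably expressing a constitutively active GLP-1R plus cAMP-responsive luciferase.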
The depositor's hits bear a star; i = inactive; ? = inconclusive; nt = no result given; ! = a repeat was not active. Calls come from the whole dose curve; as a rule, active = well fitted curve in the direction sought with a large enough effect; inconclusive = small, poorly fitted or top-dose-only effect, or another doubt; inactive = no such curve, though single readings can be large; an effect the other way counts as inactive or inconclusive. Potency is the fitted concentration of half-maximal effect.

SMILES	ATXN2 expr inh	S2 tox	GLP-1R agonist	TGFb SMAD3 inh	HepG2 viability	GLP-1R inv ag
CN(C)CCCNC(=O)C[C@H]1C[C@H](C(=O)N2CCCCC2)[C@@]2(CCc3ccccc3)c3[nH]c4cc(-c5ccco5)ccc4c3CCN2C1=O	?	28.2µM*	1.3%	?	14.1µM*	4.8%
Cc1ccc(NC(=O)c2cc(S(=O)(=O)NCCc3ccc(Cl)cc3)ccc2F)cc1	?	?	nt	?	-79.2%	11.2µM*
C[n+]1cc2c3c(ccc2c2ccc4cc5c(cc4c21)OCO5)OCO3	1.58µM*	2.82µM*	-11.8%	1.41µM*	-105.0%	nt
Cc1cccc(CN2C(=O)c3ccccc3Sc3ccc(C(=O)NCCCN4CCOCC4)cc32)c1	-29.0%	?	-1.6%	11.2µM*!	11.2µM*!	?
Cc1ccc(-c2nc(SCCOc3ccccc3C)n3[nH]c(=O)cc3n2)cc1	?	?	nt	11.2µM*	-50.8%	5.2%
Cc1ccccc1NC(=O)c1c([N+](=O)[O-])c(C(C)(C)C)nn1C	1.4%	i	3.2%	-5.4%	-1.8%	?
COc1ccc(C2c3ccc4ccccc4c3Oc3ncn(CCCO)c(=N)c32)cc1 (stereo not given)	25.1µM*	nt	15.8%	?	-116.6%	5.62µM*
O=C(O)c1ccc(N/N=C/c2c(F)cccc2Cl)cc1	?	i	-4.6%	-3.5%	-1.9%	5.01µM*
O=C(Nc1cccc(C(F)(F)F)c1)C1Cc2c(-c3ccccc3)ccnc2O1 (stereo not given)	?	i	13.1%	?	-27.9%	?
Cc1ccccc1OCCCCn1nnc2sc3c(c2c1=O)CCC(C)C3 (stereo not given)	6.0%	i	nt	0.6%	-11.7%	2.8%
Cc1ccc(CNc2ncnc3ccc(-c4ccoc4C)cc23)o1	-28.4%	i	-1.9%	15.8µM*	-53.6%	nt
COc1ccc(CNC(=O)c2sc3nc4c(c(C(F)(F)F)c3c2N)CCC4)cc1OC	-14.4%	i	-0.7%	?	-12.1%	10.6%
CCC(=O)N[C@H]1CC[C@H](C(=O)N(C)c2ccc(-c3nc4ccccc4o3)cc2)C1	22.9%	nt	nt	nt	nt	nt
COc1ccc(CNc2oc(COc3ccc(Cl)cc3)nc2C#N)cc1	-6.2%	i	0.8%	?	-29.3%	?
O=C(NCCNCCO)C1(C(F)(F)F)CC(CCc2ccccc2)CCCO1 (stereo not given)	nt	nt	nt	3.98µM*	-21.6%	nt
COc1ccc(-c2cc(C(F)(F)F)nc(NCCc3ccccc3)n2)cc1	1.5%	i	0.1%	?	-1.7%	3.16µM*
CC(=O)c1ccc(N2CCN(C(=O)C3CCN(S(=O)(=O)c4cccc5nonc45)CC3)CC2)cc1	-4.6%	i	nt	-21.0%	3.6%	5.2%
O=c1cc(C(F)(F)F)nc(SC/C=C/c2ccccc2)[nH]1	nt	i	-5.7%	14.1µM*	-32.6%	2.9%
COc1cccc(C2(CC(=O)N3CCC(c4nc5ccccc5o4)CC3)CC(=O)N(C)C2=O)c1 (stereo not given)	nt	i	nt	nt	nt	nt
CCC(CC)C(=O)N1CCN(c2ccccc2)CC1	-33.5%	i	-1.9%	0.0%	7.1%	-0.5%
Fc1ccc(-n2cc(-c3ccccc3)c3c(NCCc4ccccc4)ncnc32)cc1	nt	nt	nt	-24.6%	-21.9%	7.94µM*
COc1ncnc2c1sc1nc(-c3ccccc3)c3c(c12)CCCC3	-7.7%	i	5.0%	5.3%	-0.4%	6.7%
CCC1Oc2ccc(C)cc2N(CC(=O)NC2CCCCC2)C1=O (stereo not given)	4.2%	i	6.4%	-0.6%	11.9%	-24.8%
CC(C)N1CCc2c(sc(NC(=O)c3nc4ccccc4s3)c2C(N)=O)C1	-8.0%	i	-0.4%	1.5%	-30.7%	3.6%
CC(C)n1cc(/C=C2\NC(=O)N(c3cccc(Cl)c3)C2=O)c2ccccc21	-18.8%	i	-14.6%	13.7%	-11.9%	3.98µM*
O=C(NCCCc1nc2ccccc2n1Cc1ccc(Cl)cc1)C1CCCCC1	?	?	nt	10µM*	-29.6%	?
C/C=C1\NC(=O)[C@H]2CSSCC/C=C\[C@H](CC(=O)N[C@H](C(C)C)C(=O)N2)OC(=O)C(C(C)C)NC1=O (stereo not given in full)	nt	nt	1.8%	nt	nt	nt
